Screening results: PubChem BioAssay, National Center for Advancing Translational Sciences (NCATS)
SW480 rereplic = A quantitative high throughput screen for small molecules that induce DNA re-replication in SW480 colon adenocarcinoma cells; 1.8% of 340,000 active; SW480 DNA re-replication, Hoechst DNA content imaging, 48 h; AID 624297, 2012; Potency, µM (series often up to 46.1 µM), inactives show at the highest dose re-replication activation, hits mostly activators; note: % of control where 0% means no effect; nearly all actives have a fitted effect of over 55% in size
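Image-based DNA-content assay: after two days of treatment, nuclei were labelled with the DNA dye Hoechst and imaged, and hits were compounds raising the count of nuclei showing high fluorescence intensity.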
Gal4-VP16 FLuc = VP16 counterscreen qHTS for inhibitors of ROR gamma transcriptional activity; Drosophila S2 Gal4-VP16 UAS-luciferase, luminescence, 20 h; Potency, µM (highest dose often 53.6 µM), without a hit: at the highest dose activity, negative = inhibition, hits mostly inhibitors; 3.5% of 310,000 active; AID 2546, 2010;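 note: Gal4-VP16 expression switched on by copper sulfate through the metallothionein promoter; % is set by controls: 0 for no effect and ±100 for the full control effect; nearly all actives have a fitted effect of over 50% in size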
RORgamma inh = qHTS for inhibitors of ROR gamma transcriptional activity; Nuclear receptor ROR-gamma (Mus musculus), P51450; Drosophila S2 Gal4-RORgamma UAS-luciferase reporter, 20 h; Potency, µM (series often up to 53.6 µM), for inactives: top-dose activity change, negative = inhibition, hits mostly inhibitors; 5.4% of 310,000 active; AID 2551, 2010; note: % is set by controls: 0 for no effect and ±100 for the full control effect; nearly all actives have a fitted effect of over 60% in size
Target sequence (P51450 whole entry, looked up, the tested form may be a part): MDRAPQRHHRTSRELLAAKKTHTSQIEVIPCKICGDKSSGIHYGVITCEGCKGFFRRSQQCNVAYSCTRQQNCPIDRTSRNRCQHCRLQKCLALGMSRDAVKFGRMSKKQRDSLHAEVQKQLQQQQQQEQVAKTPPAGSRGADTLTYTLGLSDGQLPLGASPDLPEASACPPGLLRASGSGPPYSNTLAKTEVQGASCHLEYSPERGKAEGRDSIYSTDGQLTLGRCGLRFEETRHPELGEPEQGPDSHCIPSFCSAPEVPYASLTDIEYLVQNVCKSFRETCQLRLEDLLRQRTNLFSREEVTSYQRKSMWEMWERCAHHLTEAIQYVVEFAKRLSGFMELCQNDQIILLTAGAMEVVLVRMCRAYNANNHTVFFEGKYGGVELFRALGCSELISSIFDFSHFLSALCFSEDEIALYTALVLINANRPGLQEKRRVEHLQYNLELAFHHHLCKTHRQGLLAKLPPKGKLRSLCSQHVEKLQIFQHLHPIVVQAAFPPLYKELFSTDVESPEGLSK
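Compounds are pin-transferred onto Drosophila Schneider cells expressing a copper-inducible Gal4–ROR gamma transactivation domain fusion. After 1 hr, copper sulfate is added to 700 uM final; luciferase is read 20 hr later.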
MCF10A rereplic = A quantitative high throughput screen for small molecules that induce DNA re-replication in MCF 10a normal breast cells; MCF 10A DNA re-replication, Hoechst nuclear intensity, 48 h; Potency, µM (highest dose often 46.1 µM), without a hit: top-dose activity, positive = re-replication, usual class: activators; 2.9% of 350,000 active; AID 624296, 2012; note: % of control where 0% means no effect; nearly all actives have a fitted effect of over 50% in size
ELG1 DNA repair = qHTS screen for small molecules that inhibit ELG1-dependent DNA repair in human embryonic kidney (HEK293T) cells expressing luciferase-tagged ELG1; HEK293T ELG1-luciferase reporter, luminescence, 16 h; DNA damage induced by 5-fluorouridine; Potency, µM (doses to about 46.1 µM), inactives show at the highest dose activity change, negative = inhibition, actives largely listed as inhibitors; 2.3% of 330,000 active; AID 504467, 2011; note: % is set by controls: 0 for no effect and ±100 for the full control effect; nearly all actives have a fitted effect of over 55% in size
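In this reporter screen, reduction of luminescence relative to DMSO vehicle indicated activity. Compounds and 5-fluorouridine were added together to 2,000 cells per well, incubated for 16 hr at 37 °C, then developed with ONE-Glo.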
The depositor's hits bear a star; ? = inconclusive; · = no result given; [ ] = remark or other dose. Rows were chosen to be rich in hits. Some 10% of all compounds tested hit in one or more screens of this group. Calls come from the whole dose curve; as a rule, active = well fitted curve in the direction sought with a large enough effect; inconclusive = small, poorly fitted or top-dose-only effect, or another doubt; inactive = no such curve, though single readings can be large; an effect the other way counts as inactive or inconclusive. Potency is the fitted concentration of half-maximal effect.

SMILES	SW480 rereplic	Gal4-VP16 FLuc	RORgamma inh	MCF10A rereplic	ELG1 DNA repair
CC(=O)N1CCN(Cc2nc3cc(NC(=O)c4ccccc4C)ccc3n2C)CC1	-1%	-8%	-22%	-2%	-9%
O=C(Cn1c2ccccc2c(=O)c2ccccc21)N/N=C/c1cc([N+](=O)[O-])ccc1N1CCCCCC1	13%	0%	4%	14%	?
COc1ccc(NC(=S)N2CCC(NC(=O)C3CCCCC3)CC2)cc1	-2%	5%	1%	5%	2%
NC(=S)N=Nc1c(O)n(CCCl)c2ccc(Br)cc12	-6%	3.5µM*	0.79µM*	?	15µM*
Cc1ccc(OCC(=O)c2cc(C)n(-c3cc(C)on3)c2C)c([N+](=O)[O-])n1	?	·	·	?	10%
O=C(CSc1nc2ccccc2[nH]1)Nc1ccc(F)cc1	-4%	-1%	12%	19%	-5%
O=C(O)c1ccc(SCc2ccccc2)nc1	-2%	·	·	-1%	·
O=C(CSC1=NNC(c2ccccn2)S1)Nc1cccc(Cl)c1 (stereo unspecified)	?	13µM*	3.5µM*	?	-17%
COc1ccc(NC(=O)c2cccc3c2C(=O)c2ccc(-c4ccc(F)cc4OCc4ccccc4)cc2S3(=O)=O)cc1	?	·	·	?	5%
Cc1c(CN2CCC(CO)(Cc3cccc(C(F)(F)F)c3)CC2)c2ccccc2n1C	?	8.9µM*	7.1µM*	?	-5%
O=C(CC1S/C(=N/N=C2CCCCCC2)NC1=O)Nc1ccc(Br)cc1F (stereo unspecified)	9%	5.6µM*	2.2µM*	17%	-4%
COc1ccccc1Nc1ncc(C(=O)Nc2ccc(OC)c(OC)c2)c2ccccc12	-59%	5%	5%	2%	?
Cc1ccc(O)c(C(=O)c2cnn(C(=O)Cc3csc(C)n3)c2)c1	-1%	-5%	?	?	16µM*
Cc1cc2c(SCC(=O)Nc3ccccc3O)ncnc2s1	-1%	·	·	-11%	·
CN1C(=O)/C(=C/c2ccccc2Cl)Sc2ccc(C(=O)N3CCCC3)cc21	-8%	3%	24%	18µM*	?
COc1ccc(-c2nnc(SCC(=O)Nc3sc4c(c3C#N)CCCC4)n2-c2ccccc2)cc1	-7%	1%	?	?	-10%
COc1ccc(-n2c(-c3ccc(Br)cc3)c[n+]3c2CCCCC3)cc1	1%	?	?	20%	5.2µM*
Cc1ccc(CN2CCN(/N=C/c3ccc(C)s3)CC2)c(C)c1	16µM*	-1%	10%	-68%	2%
COc1ccc(NC(=O)c2ccc(-c3ccc(-c4noc(C)n4)cc3C)cc2)cc1N1CCN(C)CC1	?	32µM*	20µM*	?	?
CCOC(=O)c1nc(Nc2ccc(N3CCC(C)CC3)cc2)c2ccccc2n1	-18%	24%	?	14%	5.8µM*
CC1=C(C(=O)OC(C)C)C(c2cccs2)NC(=S)N1 (stereo unspecified)	2%	?	13µM*	-2%	-9%
CC(C)(C)c1ccc(C(=O)N2CCN(CCNC(=O)C(=O)NCc3ccc(Cl)cc3)CC2)cc1	?	·	·	?	12µM*
CCc1ccc(CNC(=O)C2CC(=O)N(C3CCCC3)C2)cc1 (stereo unspecified)	-5%	-7%	5%	1%	11%
COc1cc(CC(=O)Nc2nc(C)cs2)cc(OC)c1OC	-4%	3%	37%	-6%	15µM*
COc1ccc(C2=Nc3nc(-c4ccccc4)cn3C(c3ccc(OC)cc3)C2)cc1 (stereo unspecified)	16µM*	?	?	?	-27%
SMILES	SW480 rereplic	Gal4-VP16 FLuc	RORgamma inh	MCF10A rereplic	ELG1 DNA repair
C=CCc1cccc(CNc2cnc3ccccc3c2)c1O	-3%	7.1µM*	?	-4%	?
CCN(CC)CCNC(=S)NC(=O)c1cn(-c2ccccc2)nc1-c1ccc(OC)cc1	?	13µM*	7.1µM*	?	4%
CCOc1ccc(NC(=O)CCS(=O)(=O)c2ccc(C)cc2)cc1	-8%	1%	45%	4%	-7%
COc1ccc(C2/C=C\CN(C(=O)c3ccc(C)cc3)[C@H](Cc3ccccc3)C(=O)N2Cc2ccc(F)cc2)cc1 (stereo partly specified)	1%	4%	?	?	?
Cc1ccc(NC(=O)C(c2ccccc2)N(C)C)cc1Cl (stereo unspecified)	0%	?	18µM*	4%	8%
CCCN(CC(=O)Nc1ccccc1C)C(=O)COC(=O)c1cnc(C)cn1	-8%	·	·	-4%	·
CCc1ccc(/C=N/NC(=O)c2cc(C)on2)s1	-5%	5.6µM*	5.6µM*	-3%	?
O=C(NCC1CCOCC1)c1cc(COc2cccc(C(F)(F)F)c2)on1	-8%	-4%	?	14%	16µM*
COc1ccc(CN2CCNC(=O)C2CC(=O)NCc2csc(C)n2)c(F)c1 (stereo unspecified)	13%	2%	-15%	2%	3%
CN1CCc2c(sc(NC(=O)c3ccco3)c2C(N)=O)C1	-5%	-11%	-2%	-1%	16%
O=C(Nc1ncccc1O)c1ccc(NS(=O)(=O)c2ccc3[nH]c(=O)[nH]c3c2)cc1	16µM*	·	·	4%	0%
Cc1cc(C)cc(NC(=O)CN2CCN(C(=O)C3CCCO3)CC2)c1 (stereo unspecified)	-4%	16%	-25%	10%	0%
COc1cc(/C=C/C(=O)c2ccc(C)c([N+](=O)[O-])c2)cc(OC)c1O	·	?	?	9.2µM*	-5%
CC(C)CCNC(=O)COc1ccc(C(=O)c2ccccc2)cc1	?	-20%	?	11%	?
CC(C)(C)OC(=O)C[C@H]1C/C=C\C[C@H](CC(=O)NCCO)C(=O)N[C@@H](Cc2ccccc2)COC1=O	2%	·	·	-11%	11%
C=CCn1c(C(C)C)nc2ccccc21	-1%	-5%[10 µM]	11µM*	13%	2%
O=S(=O)(c1ccc(N2CCC(c3ccc(Cl)cc3)=N2)cc1)N(CCO)CCO	0.58µM*	-19%	10%	?	?
COCCn1c(SCC(=O)Nc2ccc(S(=O)(=O)N(C)C)cc2)nc2ccccc21	-2%	-11%	20%	0%	15µM*
O=C(NNC(=O)c1ccc(F)c(S(=O)(=O)N2CCOCC2)c1)c1ccc([N+](=O)[O-])cc1	-2%	·	·	-12%	0%
COc1ccc(-c2nnc(SCC(=O)Nc3ncc(C)s3)n2-c2ccccc2)cc1OC	16µM*	-23%	?	13µM*	21µM*
CC(=O)c1c(C)[nH]c(C(=O)CN(C)CC(=O)Nc2ccccc2Cl)c1C	-4%	·	·	?	18µM*
N#CC(C#N)=c1ccc2c(c1)NC1(CCCCC1)N=2	13µM*	?	?	?	?
